Hit rate of the full screen: of about 39,000 compounds, about 1,500 (3.8%) were called active. The list comes from a sample in which actives are over-represented; it also holds similar structures and randomly drawn compounds.

Experimental findings from the antibiotic and cytotoxicity screens of Wong et al. (2023) are described below.

The subject of this test is HSkMC (human skeletal muscle cells). The experiment in a line: cytotoxicity call (relative viability < 0.9). As to conditions: 10 µM.
As for `NC(=O)[C@H]1CCCCN1`, the cytotoxicity call was “inactive”.
Consider `O=C(C[C@@H]1CC[C@H]2[C@@H](COC[C@H](O)CN2C(=O)c2ccccc2)O1)N1CCOCC1`, for which the cytotoxicity call is “inactive”.
For `COc1ccccc1S(=O)(=O)N[C@H]1C=C[C@@H](CC(=O)N2CCN(C)CC2)O[C@H]1CO` the value was “inactive”; for `OC[C@H]1O[C@@H](S[C@@H]2O[C@H](CO)[C@H](O)[C@H](n3cc(-c4cccc(F)c4)nn3)[C@H]2O)[C@H](O)[C@@H](n2cc(-c3cccc(F)c3)nn2)[C@H]1O`, “inactive”.
For `COC1=C(OC)C(=O)C(C/C=C(\C)CC/C=C(\C)CC/C=C(\C)CC/C=C(\C)CC/C=C(\C)CC/C=C(\C)CC/C=C(\C)CC/C=C(\C)CC/C=C(\C)CCC=C(C)C)=C(C)C1=O` the value was “inactive”; for `Cc1ccc(S(=O)(=O)N(C)C[C@H]2Oc3ncc(-c4ccncc4)cc3C(=O)N([C@H](C)CO)C[C@H]2C)cc1`, “inactive”.
Turning to `CN1C(=O)c2cc(NS(C)(=O)=O)ccc2OC[C@H]2O[C@@H](CC(=O)N3CCOCC3)CC[C@@H]21`, the cytotoxicity call is “inactive”.
As for `O=C(C[C@@H]1CC[C@H]2[C@@H](COC[C@@H](O)CN2C(=O)Nc2cccc(F)c2)O1)NCCCN1CCOCC1`, the cytotoxicity call is “inactive”.
`C[C@H](CO)N1C[C@H](C)[C@@H](CN(C)C(=O)Nc2cccc3ccccc23)OCCCC[C@H](C)Oc2ccc(NC(=O)Nc3cccc4ccccc34)cc2C1=O`: the cytotoxicity call is “inactive”.
As for `COCCOC(=O)N1C(=O)[C@@]2(c3cc(C#Cc4ccc(OC)cc4)ccc31)[C@H](c1ccc(OCCO)cc1)N1[C@H](c3ccccc3)[C@H](c3ccccc3)OC(=O)[C@H]1[C@@H]2C(N)=O`, the entry is “inactive”; as for `C[C@@H]1CCCCO[C@@H](CN(C)S(=O)(=O)c2cn(C)cn2)[C@H](C)CN([C@@H](C)CO)C(=O)c2cc(NC(=O)CCCN(C)C)ccc2O1`, “inactive”.
As for `COc1ccc(NC(=O)N(C)C[C@H]2OCCCC[C@H](C)Oc3ccc(NC(=O)Nc4ccc5c(c4)OCO5)cc3C(=O)N([C@@H](C)CO)C[C@@H]2C)cc1`, the entry is “inactive”.
For `C[C@@H]1CN([C@H](C)CO)C(=O)c2cccc(NC(=O)c3ccncc3)c2O[C@H]1CN(C)S(=O)(=O)c1ccccc1` the value was “inactive”; for `CC(=O)Oc1ccccc1C(=O)Nc1ncc([N+](=O)[O-])s1`, “active”.
With `C[C@@H]1CCCCO[C@H](CN(C)Cc2ccc(Cl)c(Cl)c2)[C@@H](C)CN([C@H](C)CO)C(=O)c2cc(NC(=O)c3ccncc3)ccc2O1`, the cytotoxicity call was “inactive”.
As for `CC(C)c1nc(/N=C/N(C)C)nc(=O)n1C`, the entry is “inactive”; as for `C[C@H](CO)N1C[C@H](C)[C@H](CN(C)S(=O)(=O)c2cn(C)cn2)Oc2ncc(C3=CCCC3)cc2C1=O`, “inactive”; as for `Cc1noc(C)c1NC(=O)N(C)C[C@@H]1Oc2ccc(NS(=O)(=O)c3cn(C)cn3)cc2C(=O)N([C@H](C)CO)C[C@@H]1C`, “inactive”.
Consider `C[C@@H]1CCCCO[C@H](CN(C)C(=O)Nc2cccc3ccccc23)[C@@H](C)CN([C@H](C)CO)C(=O)c2cc(NC(=O)Nc3ccc(C(F)(F)F)cc3)ccc2O1`, for which the cytotoxicity call is “inactive”.
`Cc1ccc(S(=O)(=O)Nc2ccc3c(c2)C(=O)N([C@H](C)CO)C[C@H](C)[C@@H](CN(C)Cc2ccncc2)OCCCC[C@H](C)O3)cc1`: the cytotoxicity call is “inactive”.
Turning to `CN1C(=O)c2cc(NC(=O)Cc3cccs3)ccc2OC[C@H]2O[C@H](CC(=O)NCCCN3CCOCC3)CC[C@@H]21`, the cytotoxicity call was “inactive”.
As for `C[C@@H]1CN([C@@H](C)CO)C(=O)c2cccc(NC(=O)Nc3cccc4ccccc34)c2O[C@H]1CN(C)C(=O)Nc1cccc2ccccc12`, the entry is “inactive”.
For `COc1cccc(CNC(=O)c2cc3c(c(-c4cccc(-c5ccc(C#N)cc5)c4)n2)[C@@H](CCO)N([S@](=O)C(C)(C)C)C3)c1` the value was “active”; for `COc1ccc(CN(C)C[C@H]2OCCCC[C@@H](C)Oc3ccc(NC(=O)Nc4ccc(C(F)(F)F)cc4)cc3C(=O)N([C@@H](C)CO)C[C@H]2C)cc1`, “active”; for `COc1cccc(NC(=O)N2C[C@H](O)COC[C@@H]3O[C@@H](CC(=O)NC4Cc5ccccc5C4)CC[C@H]32)c1`, “inactive”.
For `CCOC(=O)[C@H]1C/C=C/C[C@H](C(=O)OCC)C(=O)O[C@H]2[C@@H](OC)O[C@H](CO)[C@@H](OC(=O)Nc3ccc4c(c3)OCO4)[C@@H]2OC1=O` the value was “active”.
As for `C[C@@H]1CCCCO[C@@H](CN(C)C(=O)C2CCCCC2)[C@H](C)CN([C@@H](C)CO)C(=O)c2cc(NC(=O)Nc3ccccc3)ccc2O1`, the cytotoxicity call is “inactive”.
For `COc1cccc(S(=O)(=O)N(C)C[C@H]2Oc3ncc(Br)cc3C(=O)N([C@H](C)CO)C[C@H]2C)c1`, the cytotoxicity call was “inactive”.
As to `Cc1cnc(Nc2ccc(F)cc2Cl)nc1-c1c[nH]c(C(=O)N[C@H](CO)c2cccc(Cl)c2)c1`, the cytotoxicity call is “active”.
On to `C[C@H](CO)N1C[C@H](C)[C@H](CN(C)C(=O)CN2CCOCC2)Oc2ncc(C#C[C@@H](C)O)cc2C1=O`, for which the cytotoxicity call was “inactive”.
In the case of `Nc1ccc2c(c1)nc(CO)n2CCO`, the cytotoxicity call is “inactive”.
In the case of `O=C(Nc1cc(Cl)ccc1Cl)c1cc(Br)ccc1NS(=O)(=O)c1ccc(Cl)c([N+](=O)[O-])c1`, the cytotoxicity call is “inactive”.
With `C[C@H](CO)N1C[C@H](C)[C@@H](CN(C)S(=O)(=O)c2ccc(Cl)cc2)OCCCC[C@H](C)Oc2ccc(NS(=O)(=O)c3ccccc3)cc2C1=O`, the cytotoxicity call is “inactive”.
For `C[C@@H]1CCCCO[C@H](CN(C)CC2CCCCC2)[C@H](C)CN([C@@H](C)CO)C(=O)c2cc(NS(=O)(=O)c3ccc(Cl)cc3)ccc2O1` the value was “active”; for `C=CCNC(=O)[C@H]1[C@@H]2C(=O)O[C@@H](c3ccccc3)[C@@H](c3ccccc3)N2[C@@H](c2ccccc2OCCO)[C@]12C(=O)Nc1ccc(C#CC3=CCCCC3)cc12`, “active”.
As to `C[C@@H]1CCCCO[C@H](CN(C)Cc2ccc(Cl)c(Cl)c2)[C@@H](C)CN([C@@H](C)CO)C(=O)c2cc(NC(=O)C3CCCCC3)ccc2O1`, the cytotoxicity call was “active”.
As for `CC(C)(C)C1CCC(OC[C@@H](O)CN2CCC(CN3C(=O)c4cccc5cccc(c45)C3=O)CC2)CC1` (stereo partly drawn), the entry is “active”; as for `COc1cc(O)cc(OC)c1O[C@@H]1O[C@H](CO)[C@@H](O)[C@H](O)[C@H]1O`, “inactive”; as for `CN1CCN(C(=O)C[C@@H]2CC[C@H](NC(=O)Cc3ccccn3)[C@@H](CO)O2)CC1`, “inactive”.
For `C[C@@H]1CN([C@@H](C)CO)C(=O)Cc2cc(NS(C)(=O)=O)ccc2O[C@@H]1CN(C)Cc1ccc(C(F)(F)F)cc1` the value was “inactive”; for `C[C@@H]1CCCCO[C@@H](CN(C)CC2CCCCC2)[C@@H](C)CN([C@H](C)CO)C(=O)c2cc(NC(=O)Nc3ccc(F)cc3)ccc2O1`, “inactive”; for `C[C@@H]1CCCCO[C@@H](CN(C)C(=O)Nc2cccc3ccccc23)[C@H](C)CN([C@@H](C)CO)C(=O)c2cc(NS(=O)(=O)c3ccc(Cl)cc3)ccc2O1`, “inactive”.
For `C[C@@H]1CN([C@@H](C)CO)C(=O)c2cc(NS(=O)(=O)c3ccc(F)cc3)ccc2O[C@H]1CN(C)Cc1ccc(Cl)c(Cl)c1` the value was “active”; for `O=C(O)C1(c2cccs2)CCCC1`, “inactive”; for `O=C(C[C@@H]1CC=CC[C@@H](Cc2ccc(F)cc2)C(=O)OC[C@H](Cc2c[nH]c3ccccc23)NC1=O)NCCO`, “inactive”.
As for `COc1ccc(S(=O)(=O)Nc2ccc3c(c2)C(=O)N([C@@H](C)CO)C[C@H](C)[C@@H](CN(C)C(=O)Nc2c(C)noc2C)O3)cc1`, the cytotoxicity call was “inactive”.
For `CC(C)(C)NCCCCOc1ccc(Cl)cc1C(C)(C)C` the value was “inactive”; for `C[C@H](CO)N1C[C@H](C)[C@H](CN(C)Cc2ccc(C(=O)Nc3ccccc3N)cc2)Oc2ccc(NC(=O)C3CCCCC3)cc2C1=O`, “inactive”; for `C[C@H]1CN([C@@H](C)CO)C(=O)Cc2cc(NC(=O)Nc3ccc4c(c3)OCO4)ccc2O[C@H]1CN(C)Cc1ccc(-c2ccccc2)cc1`, “inactive”.
For `Cc1noc(C)c1NC(=O)Nc1ccc2c(c1)CC(=O)N([C@H](C)CO)C[C@@H](C)[C@@H](CN(C)C(=O)Nc1cccc3ccccc13)O2` the value was “inactive”; for `Cc1ccc(S[C@]2(C(=O)NCCCN(C)C)CC(=O)N(Cc3ccccc3C(F)(F)F)[C@@H]2c2ccc(CO)cc2I)cc1`, “inactive”; for `C[C@H](CO)N1C[C@H](C)[C@@H](CN(C)S(=O)(=O)c2ccc(Oc3ccccc3)cc2)OCc2cn(nn2)CCCC1=O`, “inactive”.
For `C[C@@H]1CN([C@H](C)CO)C(=O)c2cc(NC(=O)Nc3ccccc3)ccc2O[C@@H]1CN(C)Cc1ccc(C(F)(F)F)cc1` the value was “active”.
Regarding `COc1cc(/C=C/C(=O)NCCCNC(=O)/C=C/c2cc(OC)c(OC)c(OC)c2)cc(OC)c1OC`, the cytotoxicity call was “inactive”.
In the case of `Cc1noc(C)c1S(=O)(=O)Nc1ccc2c(c1)CC(=O)N([C@@H](C)CO)C[C@@H](C)[C@@H](CN(C)Cc1ccc(-c3ccccc3)cc1)O2`, the cytotoxicity call is “inactive”.
With `C[C@H](CO)N1C[C@H](C)[C@@H](CN(C)S(C)(=O)=O)Oc2ccc(NC(=O)Nc3ccccc3)cc2CC1=O`, the cytotoxicity call is “inactive”.
For `COc1ccc(NC(=O)N2C[C@H](O)COC[C@H]3O[C@H](CC(=O)NC4Cc5ccccc5C4)CC[C@@H]32)cc1`, the cytotoxicity call was “inactive”.
For the compound `C[C@H]1CCCCO[C@H](CN(C)C(=O)Nc2ccc3c(c2)OCO3)[C@@H](C)CN([C@@H](C)CO)C(=O)c2cc(NC(=O)CCC(F)(F)F)ccc2O1`, the cytotoxicity call is “inactive”.
For `Cc1noc(C)c1S(=O)(=O)N(C)C[C@H]1OCCCC[C@H](C)Oc2ccc(NS(=O)(=O)c3cn(C)cn3)cc2C(=O)N([C@H](C)CO)C[C@@H]1C` the value was “inactive”.
As to `C[C@@H]1CCCCO[C@@H](CN(C)Cc2ccc(C(F)(F)F)cc2)[C@H](C)CN([C@@H](C)CO)C(=O)c2cc(NC(=O)NC3CCCCC3)ccc2O1`, the cytotoxicity call is “inactive”.
As for `CCCN1C(C)=C(C(=O)OC)[C@@H](c2cccc([N+](=O)[O-])c2)C(C(=O)ON2CCC(c3ccccc3)(c3ccccc3)CC2)=C1C`, the entry is “active”.
As for `C[C@H]1CN([C@@H](C)CO)C(=O)c2cccc(NC(=O)Nc3ccc(C(F)(F)F)cc3)c2O[C@H]1CN(C)Cc1ccc(Oc2ccccc2)cc1`, the entry is “active”; as for `C[C@@H]1CCCCO[C@H](CN(C)S(=O)(=O)c2ccc(Cl)cc2)[C@@H](C)CN([C@H](C)CO)C(=O)c2cc(NC(=O)Nc3ccc4c(c3)OCO4)ccc2O1`, “inactive”.
For `COc1ccc(CCN(C)CCCOc2ccc(S(=O)(=O)c3c(C(C)C)cn4ccccc34)cc2)cc1OC`, the cytotoxicity call was “active”.
